The record followed here is PubChem BioAssay (NCI).

Compounds without any hit were thinned out: in the full panel of roughly 83,000, 20% have a hit.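 Percent growth is the endpoint: 0 to 100 indicates growth inhibition (40 means 60% inhibition), 0 means no net growth, and negative values indicate cell death.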 Unmarked numbers belong to inactive results. Calls of active or inactive are those of the source. Rule for the calls: active = growth percent below 10; inactive = the rest.

This assay relates to SR leukemia. The assay can be described thus: NCI-60 one-dose screen, 48 h (100 = growth as untreated, 0 = no growth, -100 = all killed). The conditions noted are these: 10 µM.
As for `Clc1ccc(Nc2ccnc(NCCNc3ccnc4cc(Cl)ccc34)n2)cc1`, the growth is -22.3% (active).
In the case of `COc1cc(Nc2ccnc(NCCCNc3ccnc4cc(Cl)ccc34)n2)cc(OC)c1` it was -21.6% (active).
In the case of `c1ccc2c(-c3nc(N4CCOCC4)c4c5c(sc4n3)CCCCCC5)cccc2c1` it was 94.8%.
In the case of `COc1ccc(S(=O)(=O)Nc2c(/C=C\c3cc(OC)c(OC)c(OC)c3)ccc(OC)c2O)cc1` it was 10.5%; in that of `COc1ccc2nc3cc(Cl)ccc3c(NCCNCC(C)O)c2c1` (stereo not drawn), 2.01% (active); in that of `COc1ccc(-c2cc(/C=C3\C(=O)Nc4ccc(Cl)cc43)[nH]n2)cc1OC`, 55.2%.
For `Cc1nc2c(c(=O)[nH]1)OCN(Cc1ccccc1)C2`, the growth is 93.6%.
In the case of `COc1cc(NC(=O)c2sc3nc4c(cc3c2N)C(O)CCC4)cc(OC)c1` (stereo not drawn) it was 16.8%; in that of `CC/C(=C(/c1ccc(OCCN(C)C)cc1)c1ccc(OC(=O)CCCCC(=O)c2c(C)[nH]c(/C=C3\N=C(c4ccc[nH]4)C=C3OC)c2C)cc1)c1ccccc1`, 45.3%.
In the case of `c1ccc(CP(Cc2ccccc2)c2ccccc2)cc1` it was 82.3%; in that of `COc1cc(-c2cc(/C=C/C(=O)c3ccc(N)cc3)[nH]n2)cc(OC)c1OC`, 9.82% (active); in that of `CC(C)(Cl)CCC1=C(Cl)C(=O)c2ccccc2C1=O`, -25.3% (active).
In the case of `COc1ccc(-c2nn(-c3cccc(NC(=O)Nc4ccccc4)c3)cc2-c2ccncc2)cc1Cl` it was -6.06% (active).
Regarding `O=C(c1cccs1)c1ccccc1Cc1ccccc1`, the growth was 93.1%.
Consider `FC(F)(F)c1ccc(-c2cnc(Cl)nc2N2CCC3(CC2)OCCO3)cc1`, for which the growth was 81.5%.
In the case of `COc1ccc(-c2nsc3c2NC(=O)CC3c2ccc(F)cc2)cc1` (stereo not drawn) it was 3.34% (active); in that of `Nc1ccc2c(c1)C1(CCC2)NC(=O)NC1=O` (stereo not drawn), 89.7%.
In the case of `O=C(Nc1cccc(-n2cc(-c3ccncc3)c(-c3cc(O)cc(Cl)c3)n2)c1)c1ccc(N2CCOCC2)c(C(F)(F)F)c1` it was -12.4% (active).
In the case of `COc1cc2cc3c(nc2cc1OC)CCN3Cc1ccc(NC(=O)Nc2cc(C(F)(F)F)cc(C(F)(F)F)c2)cc1` it was 55.2%.
For the compound `COc1ccc(-c2nn(-c3cccc(NC(=O)c4cccc(C(F)(F)F)c4)c3)cc2-c2ccncc2)cc1Cl`, the growth is 4.46% (active).
In the case of `COc1ccc(-c2nc3sccn3c2-c2nc3c([nH]2)C(=O)c2ccccc2C3=O)cc1` it was 76.6%; in that of `O=C1/C(=C\c2ccccc2)CN(C(=O)c2ccccc2)C/C1=C\c1ccccc1`, -33% (active).
In the case of `CCOC(=O)C1(CC(C)C)CCOC1=O` (stereo not drawn) it was 104%; in that of `CCOC(=O)N1C/C(=C/c2ccc(Cl)cc2)C(=O)/C(=C/c2ccc(Cl)cc2)C1`, -5.62% (active); in that of `CCN1CCCC1CNC(=O)c1ncc(-c2ccc(C(F)(F)F)cc2)c(NC2CCCCCC2)n1` (stereo not drawn), -16.6% (active).
In the case of `CCOC(=O)N/N=C\C(C)=N\NC(=O)OCC` it was 96.6%; in that of `Cc1cc2c(C)c3cc(C)c(N)cc3nc2cc1N`, -24.3% (active).
As for `COc1ccc(-c2cc(/C=C/C(=O)c3cc(OC)c(OC)c(OC)c3)[nH]n2)cc1OC`, the growth was 3.11% (active).
In the case of `CC(=O)N1N=C(c2ccc(Cl)cc2)CC1c1sc(Cl)nc1Cl` (stereo not drawn) it was 58.5%; in that of `O=C1/C(=C/c2ccc([N+](=O)[O-])s2)Oc2ccccc21`, 7.01% (active); in that of `CN(C)Cc1cn(-c2ncc(-c3ccc(C(F)(F)F)cc3)c(NC3CCCCCC3)n2)nn1`, 39.6%.
In the case of `CSCCCNC(=O)c1ccc2c(c1)/C(=C/c1[nH]c(C)cc1C)C(=O)N2` it was 10.7%; in that of `Fc1cc(C(F)(F)F)ccc1-c1cncnc1NC1CCCCCC1`, 118%; in that of `CCOC(=O)N1C/C(=C/c2ccc(OC)cc2)C(=O)/C(=C/c2ccc(OC)cc2)C1`, -16.7% (active).
In the case of `COc1ccc2c(c1)N(CCO)C1=C(C(=O)OC1)C2c1cc(OC)c(OC)c(OC)c1` (stereo not drawn) it was 23.5%.
With `Cc1cccc(C)c1NC(=O)c1sc2nc3c(cc2c1N)C(=O)CCC3`, the growth is 69.1%.
In the case of `COc1ccc2c(c1OC)O/C(=C\c1ncc([N+](=O)[O-])n1C)C2=O` it was 6.02% (active); in that of `COc1ccc(Oc2nc(NC3CCCC3)nc(Sc3ccc(OC)cc3)n2)cc1`, 45.7%.
